± gives the standard deviation of the averaged measurements. Over roughly 25,000 sequences, “ln(normalized median fluorescence intensity)” has its median near 7.9; the highest 2% begin near 11. This is one part of a sample in which the highest values are shown more often than they occur.
test system: PfAP2-I AP2 domain 3 (GST-tagged); assay: gcPBM binding intensity (ln(normalized median fluorescence intensity)); higher = stronger DNA binding
How it was run: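 GST-tagged P. falciparum DNA-binding domains produced in E. coli were incubated for 1 h on an Agilent 4 × 180k array of primer-extended double-stranded 36-bp intergenic genomic probes with negative controls. Binding intensity is the highest Masliner-normalised natural-log median intensity across replicate spots of either probe orientation, with bound protein detected by Alexa488 anti-GST antibody at 488 nm.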

Sequence	gcPBM binding intensity (ln)
GTAATTTTTTTCTATACACACATATCTATAATATAT [CACACA_site7284]	8.09 ± 0.6
CTCTATAAATGCTGCACACACATTTAATTATTTAAG [CACACA_site2582]	9.045 ± 0.064
GGGATATTTTAAAGGGTGCATATTATTAAAATAATG	10.7 ± 0.51
ATACGTGGGCAAAAAGTGCATATAATCAAAAAAAAA [GTGCAC_site9961]	10.4 ± 0.11
AAGATATCTAAGGAAATTAAACTACCAAAATATATA [TGCATGCA_negctrl_site338]	7.39 ± 0.59
ATCTATGATATATACACACACATGTATAAATAAATA [CACACA_site7012]	7.75 ± 0.47
TATATGTGATAACACGCACACAAATGTATATAATTT [CACACA_site2593]	8.1 ± 0.28
GCAAGGTCCACACTGGTGCATTAAAAATAAAATATA [GTGCAC_site9956]	11.6 ± 0.41
ATGTTCATTATATGCACACATATATATAAATGTAAT [CACACA_site2908]	9.34 ± 0.3
ATTATTTGATTAAAGGTGCAAGGATAATAATAAAAC	9.47 ± 0.17
CAATATATTATATGGGTGCAAACCACATATAAATAA	10.1 ± 0.33
ATAAATATTATTTTACGTACATATTTATGAAGTATT [XGTACX_site8746]	7.92 ± 0.29
TTAACAAAATTTTTAACACACAAAAAAAAAAAAAAA [CACACA_site1828]	8.2 ± 0.8
TTATAAATTTAAAAAGTGCATAATAATAACAAAAAG	11.2 ± 0.67
CATATTTGCACTTTCACACATAAATATATAACTATA [CACACA_site6016]	11 ± 0.89
AAATTAAAATATAATACACACATAAAAAAAAAATCA [CACACA_site5918]	7.68 ± 0.61
ATATATAACGTGCACACACACATTTACGTATGAATA [CACACA_site6948]	10.975 ± 0.007
ATAATAAAAATAAGAGAATAAAAATGCAATTTAATG [CACACA_negctrl_site878]	7.95 ± 0.47
TTTTTTTTCTAAATTATATGAAAATATATGTTATGT [GTGCAC_negctrl_site85]	7.79 ± 0.23
AATAAAAATAATATAGTGCATAATATAAGGAAAAAA	11.1 ± 0.49
TATAATTTTTTTTGGGTGCTTGGGTAAATTTTATTA	8.34 ± 0.42
TAATTGATTCTTCACCGTACTCACACATATATATAT [XGTACX_site6530]	8.99 ± 0.085
CTTTTTTTGACCTTAGTGCAAATAACTATATATTAT	10.5 ± 0.41
TGCAGTCTGGAGAAAAGTACATAGTATCTGGTAGCT [XGTACX_site2547]	7.87 ± 0.66
TGTAATTGTTTAAAGGGTACATATATCAGATGTCTT [XGTACX_site5877]	7.62 ± 0.54

Sequence	gcPBM binding intensity (ln)
GTTCATAAATTAAACACACACACACCCCTGGATACC [CACACA_site3331]	9.115 ± 0.021
ACATATATTTTTTTTTGTACATATAAATATATATAT [XGTACX_site6491]	8.7 ± 0.39
TAAAATATTATCTACGCACACATTAAAATAAAAAAA [CACACA_site3709]	8.32 ± 0.2
AAAAATAAATATATATGTACACATATGTATACAATA [XGTACX_site4692]	7.65 ± 0.38
TATAAATTTATAAATAGTACATATATTTATATATAT [XGTACX_site6433]	8.12 ± 0.64
AATATAATATAATGCACACATAAAAAAAAAAAAAAA [CACACA_site304]	11.1 ± 0.87
TTAACATACACTCTAGTGCATATATATAACAAAATA [GTGCAC_site9724]	10 ± 0.17
TTTTGTTATTTTTTAGTGCATATAAAGGTTGTTAAG	10.7 ± 0.4
TAGGTCCTCATTTTATGTACATAAAGAAATATGATT [XGTACX_site4138]	7.86 ± 0.36
ATATTTTACAAATGCACACATAATTTTTTTTTTTTT [CACACA_site2763]	9.33 ± 0.099
TATATATATATAATAGTGCATAAATAAATATATAAA	11.2 ± 0.45
TATATATATATATATGTGCACTGGACATATTTTTAT [GTGCAC_site9721]	10.09 ± 0.099
TATAAATTAAAATGTGTGCACTAAATTGAAATAGAA	11.5 ± 0.53
ATATATTATAGAGGTGTGCACTACATACATTATAAT [GTGCAC_site9991]	10.9 ± 0.4
GTATTATATATATAGGTGCATATATATATATAAATA [GTGCAC_site9787]	10.6 ± 0.33
ACTATAAATATATAAATATATATATATATATATATA [GTGCAC_negctrl_site65]	9.34 ± 0.8
TATAAATAGATATATACACACTTGTGCAGAATATTA [CACACA_site7112]	9.37 ± 0.099
ATTTAATTTTCATGATGTACTATAGTTTAATGCACA [XGTACX_site1624]	11.6 ± 1.1
ACTTATTTCGATATGTGTACTTAATATATATATTTA [XGTACX_site6616]	7.89 ± 0.39
TTTTGTACAAAAATAATGCACACTATATCAAGTTTT [CACACA_site3595]	11 ± 0.51
TTTATTTTCATATGAACACACATATAAATATTATAA [CACACA_site7172]	7.87 ± 0.41
TTTTTATTTTTTGTCTGTACATATATAAATTTATTA [XGTACX_site1525]	7.88 ± 0.47
GATAAAATGAGACCAGTGCATTATTAGTTGTACACC	11.3 ± 0.53
TATATAATATATATAGTGCATAAGTTCAAAAGAATA [GTGCAC_site9805]	9.95 ± 0.16
TTTATATAAATTTAAGTGCAAAATGAACAAGTGAAA	10.1 ± 0.15

Sequence	gcPBM binding intensity (ln)
ATGAATACAAAATTATACAAAATTATCAAAAGTATG [CACACA_negctrl_site1453]	7.5 ± 0.49
ATAAGAATATATAGAGTGCGTTGAAGAATTATAATA	9.89 ± 0.27
AATGTAACAACTTTTTGTACTTAAGAAATAATAAAT [XGTACX_site3310]	7.64 ± 0.61
TTTTATGCGCAATAAGTGCATTTAAAATATATATAT	11 ± 0.13
TTAATTAATTTTTCAGTGCAAATAAAAAATATTTAA	10.4 ± 0.64
TTTTATATTTTATGCACACTTATAAGAAATATGTAC [CACACA_site3040]	10.5 ± 0.52
TTTATTTTATCATTTGCACACGCACCCCCACATAAA [CACACA_site8007]	10.4 ± 0.26
AATGGGTTACACATATGTACATAAAATATAAAAAAT [XGTACX_site3440]	8.06 ± 0.73
TTTTCTCTAAAAAGGTGTACAACTAATAATGCACTG [XGTACX_site6074]	11.4 ± 0.31
AAAAAAAGTTGATACTGTACTCGTGCATTATGAATA [XGTACX_site5558]	11.3 ± 0.57
AAGTAATTTGTTGACACACACACACGCATACCTATA [CACACA_site7140]	8.07 ± 0.65
CATCATAGAGTGGAGTGTACAAATATGTCAACATAT [XGTACX_site2264]	7.99 ± 0.55
TTTCATTTAGCTTTTACACACTATATATCATTGATT [CACACA_site6158]	7.89 ± 0.68
AATATATTGCACCATTGGACCTGAATAATTCTTCCA [CACACA_negctrl_site1071]	11.8 ± 0.81
CATATAAGAATCTTCTGTACTTATAAGAAAAGACAT [XGTACX_site8135]	7.89 ± 0.48
CTATATTTTTAAAAATGTACTTTATAATAAAATACT [XGTACX_site3593]	7.83 ± 0.32
GTTATAAACAAAATAAATATATGAATATATAATAAT [XGTACX_negctrl_site96]	7.46 ± 0.5
TTAACATAAATATATACACACCAATGATGGCATTTA [CACACA_site4952]	7.51 ± 0.52
ATATATATTATATAAGTGCATAATATTCTTTCTTTT	10.5 ± 0.25
TATTATATAATAAAAATTATTATTATTTGTATAAAT [CACACA_negctrl_site195]	7.21 ± 0.42
ATATATATATAATTATATAAAATATATCATATGTTA [XGTACX_negctrl_site47]	8.76 ± 0.16
ATATATAATTCCCAAGTGCATTTATTTTAATTATTA	10.2 ± 0.12
ACTCTCTTATATTAAACACACATATTTATAGGTATA [CACACA_site7302]	8.07 ± 0.45
CATATAAATATTTGTGCACACAATTATTAATAATTA [CACACA_site3884]	11.3 ± 0.23
TTTTTTAAATTGGTAGTGCAATATGATTGAACAAAA [GTGCAC_site9715]	10.9 ± 0.79

Sequence	gcPBM binding intensity (ln)
AATGTCATCATATTCATATATATTTATTTCTTTTTG [GTGCAC_negctrl_site500]	7.68 ± 0.57
CGATTTTTTAAGTTTGTGCACTTAAAAACTATAACA	10.9 ± 0.54
AAAATTATGCAGTAGGTGCAATACCCTCGGCTTTTT [GTGCAC_site9556]	11.1 ± 0.64
TATAATAGTTCATAGGTGCAATATAATAAATTTATA [GTGCAC_site9573]	11.2 ± 0.47
TATTATATTGTTCATTTACACTTTCATTTTAAAAAA [CACACA_negctrl_site260]	8.05 ± 0.54
TTACATACATACAAGTGTACGCATATATTAATATTA [XGTACX_site4006]	8 ± 0.26
TTCTTTATTTTTTCTACACACATTAGATATTCAAAG [CACACA_site7624]	8.02 ± 0.53
AAGAGAGAGAAATATGCACACATAAGGGAAATAAAT [CACACA_site8300]	8.895 ± 0.049
CGGACATACTAACGGACACACGTAAGAAAAAAAAAG [CACACA_site4504]	7.79 ± 0.58
GATATACAATTTAAGTGTACTATAATAAAATATATA [XGTACX_site3013]	7.79 ± 0.071
AAAAAAAAAAAAAATATACACACTAATATATTTTTT [CACACA_site815]	7.98 ± 0.54
ATATATATATATAATGCACACATTATGAATTATGTA [CACACA_site3384]	11.3 ± 0.26
TAAATAAAAAAAAAAAGTACATACATACAAACATAT [XGTACX_site4427]	7.79 ± 0.47
TATAAACCTTTTTGCACGCACACAAAAAAAAAATAA [CACACA_site168]	9.99 ± 0.46
TACATCATCTATAAGGTGCATTTTAGTTCTATTAAA	10.3 ± 0.58
TATAATAAATCAAATGCACACACACTAATAAAAAAA [CACACA_site7937]	9.15 ± 0.11
TCAAAAATTTATATAGTGCAATATATATATAATGTA	10.6 ± 0.72
AATACACATAATACATGTACTCACATTGTTATAACA [XGTACX_site4129]	8.04 ± 0.53
AAATAATTAGAAATAGTGCACATAATTAAGGGATAC	11.5 ± 0.31
TATGTCCATATTTCCACACACATATTATTTTTATAT [CACACA_site3798]	8.18 ± 0.53
TTATAAAAGACAAAAGTGCATATATACATATGTATA	9.49 ± 0.21
TAAAAATTAAAAAGGGTGCAAAAAAAAAAAAAAAAA [GTGCAC_site9733]	11 ± 0.61
